Source: PubChem BioAssay AID588726 (The Scripps Research Institute Molecular Screening Center, 2011)
Out of some 360,000 compounds screened, about 8,200 (2.3%) were called active. The sample as a whole holds a higher share of actives than the screen did. Unmarked numbers belong to inactive results. Cut-off read from the data, not from the text of the source: active = inhibition above about 27%; inactive = the rest.

These molecules were tested against Fructose-bisphosphate aldolase (Mycobacterium tuberculosis (strain ATCC 25618 / H37Rv)) (UniProt P9WQA3) (assay: Mtb FBA enzyme inhibitors, primary screen, biochemical, fluorescence, strain H37Rv (AID 588726;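 note: 0% = vehicle and 100% = reference inhibitor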)). Conditions: purified M. tuberculosis FBA, fluorescence read-out, at 1 µM, hits give high values.
Chain of Fructose-bisphosphate aldolase (Mycobacterium tuberculosis (strain ATCC 25618 / H37Rv)) (P9WQA3 whole entry, looked up): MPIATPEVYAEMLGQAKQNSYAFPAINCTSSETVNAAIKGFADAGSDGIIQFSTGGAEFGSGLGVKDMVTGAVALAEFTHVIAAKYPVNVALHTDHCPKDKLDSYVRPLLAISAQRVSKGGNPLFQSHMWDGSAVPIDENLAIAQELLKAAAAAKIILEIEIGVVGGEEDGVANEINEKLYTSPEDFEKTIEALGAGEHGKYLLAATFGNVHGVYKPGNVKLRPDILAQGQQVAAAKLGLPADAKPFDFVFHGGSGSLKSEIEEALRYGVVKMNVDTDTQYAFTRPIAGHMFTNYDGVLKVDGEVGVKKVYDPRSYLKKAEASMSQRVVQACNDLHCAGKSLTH

For `O=C1c2ccccc2C(=O)C1c1ccccc1`, which inhibition is on record?
The inhibition was 4.16%.

`CC/C(C)=N/Nc1nc2sc3c(c2c(=O)[nH]1)CC(C)(C)OC3` was tested. Which inhibition did it give?
Its inhibition is 21.5%.

Which inhibition does the source give for `O=C(NCCc1ccccn1)c1cc(-c2ccc(Cl)cc2)nc2ccccc12` here?
The inhibition was -0.88%.

For `CCc1nc2c(OCC(N)=O)cccn2c1N(C)C(=O)c1ccc(OC)cc1`, which inhibition is on record?
Its inhibition is -2.06%.

Which inhibition does the source give for `CCOc1ccc(-c2nc(C)sc2CC(=O)O)cc1` here?
Its inhibition is 5.29%.

For `COc1cc(/C=C/C(=O)O)cc(S(=O)(=O)Nc2ccccc2SC)c1OC`, which inhibition is on record?
Its inhibition is -0.58%.

How did the inhibition turn out when `O=C(CSc1nc(-c2ccccc2)cs1)Nc1cccc([N+](=O)[O-])c1` was run?
Its inhibition is 0.01%.

Which inhibition does the source give for `O=C(NCCCN1CCCC1=O)c1ccc(S(=O)(=O)Nc2ccccc2)cc1` here?
The inhibition was -1.21%.

With `CC1CCN(S(=O)(=O)c2ccc3c(ccn3CC(=O)O)c2)CC1` as the molecule, how does the inhibition read?
The inhibition was -0.33%.

`O=C1CCc2cc(S(=O)(=O)Nc3ccc(C(F)(F)F)cc3)cc3c2N1CC3` was tested. Which inhibition did it give?
Its inhibition is 6.49%.

For `COCc1cc(=O)n2[nH]c(C)c(-c3ccccc3)c2n1`, which inhibition is on record?
The inhibition was 102% (active).

With `CCCCCCCCCCCCN1[C@@H](CC(C)=O)c2cc(F)cc(F)c2S1(=O)=O` as the molecule, how does the inhibition read?
The inhibition was -2.16%.

Which inhibition does the source give for `O=C(NC1CCN(Cc2ccccc2)CC1)c1cc(Br)c(Br)[nH]1` here?
The inhibition was 40% (active).

How did the inhibition turn out when `CCn1c(CSc2nc(C)cc(C)n2)nnc1SCC(N)=O` was run?
Its inhibition is -3.73%.

Which inhibition does the source give for `C[C@H](O)[C@@H]1C(=O)N2CCc3ccc(N4CCOCC4)cc3[C@@H]2C[C@@H]1N(C)C(=O)C(C)(C)C` here?
The inhibition was 7.29%.

For `CCOC(=O)c1c(C)c(C(=O)NCCc2ccc(S(N)(=O)=O)cc2)c(C)n1CC`, which inhibition is on record?
The inhibition was -2.42%.

`CNC(=O)c1nnn(-c2ccccc2)c1C(=O)NC` was tested. Which inhibition did it give?
Its inhibition is 3.79%.

With `CCN(CC)c1ncnc2c1ncn2[C@H]1CN(Cc2cccs2)C[C@@H](CO)O1` as the molecule, how does the inhibition read?
The inhibition was 1.17%.

`O=[N+]([O-])c1cccc(/C=N/Nc2ncc(Br)cn2)c1` was tested. Which inhibition did it give?
Its inhibition is 144% (active).

With `CC(C)c1nc(N2CCOCC2)c(C#N)c2c1COC(C)(C)C2` as the molecule, how does the inhibition read?
The inhibition was 48.2% (active).

`COC(=O)c1cc(OC)c(OC)cc1NC(=O)C1CCCO1` (stereo not given) was tested. Which inhibition did it give?
Its inhibition is 15.2%.

`O=C1c2ccccc2C(c2nc3ccccc3[nH]2)N1c1ccccc1` (stereo not given) was tested. Which inhibition did it give?
Its inhibition is 0.93%.

`CCCCNC(=O)c1onc(CSc2cccc(OC)c2)c1C(=O)O` was tested. Which inhibition did it give?
Its inhibition is 1.62%.

Which inhibition does the source give for `Cc1cccc2c1-c1sc(C(=O)NCCCN3CCc4ccccc4C3)cc1CO2` here?
Its inhibition is 90.4% (active).

Which inhibition does the source give for `CCN(CC)CCCNC(=O)c1cc(-c2cccc(Cl)c2)on1` here?
Its inhibition is 0%.

Which inhibition does the source give for `Cc1oc2c(C)c3oc(=O)c(CC(=O)N[C@@H](CC(C)C)C(=O)N[C@@H](Cc4ccccc4)C(=O)O)c(C)c3cc2c1C` here?
The inhibition was 14.5%.

For `CC(C)Cc1ccc(-c2cc3nc(NCc4cccc(Cl)c4)ccn3n2)cc1`, which inhibition is on record?
The inhibition was 14.9%.

With `N#Cc1ccc(N2Cc3ccccc3/C2=N/C(=O)Nc2ccc(Cl)cc2)cc1` as the molecule, how does the inhibition read?
The inhibition was -0.15%.

Which inhibition does the source give for `CC(=O)NCC(=O)N1CCCC(C(=O)c2ccc3c4c(cccc24)CC3)C1` (stereo not given) here?
The inhibition was 33.7% (active).

For `CC(=O)c1ccc(N2CCN(CC(O)c3ccccc3)CC2)cc1` (stereo not given), which inhibition is on record?
Its inhibition is -0.54%.

For `CCCc1nc2sc3c(c2c(=O)n1NC(=O)CCCl)CCCC3`, which inhibition is on record?
Its inhibition is -0.17%.

How did the inhibition turn out when `CCOC(=O)c1[nH]c2ccc(OC)cc2c1NC(=O)CCN1CCN(Cc2ccccc2)CC1` was run?
The inhibition was 49.8% (active).

With `CCCCc1nc(NCc2ccccc2)c(C#N)c2c1CCCC2` as the molecule, how does the inhibition read?
Its inhibition is 0.15%.

`Cc1ccc(NS(=O)(=O)c2cccs2)cc1S(=O)(=O)N1CCCCCC1` was tested. Which inhibition did it give?
The inhibition was -1.86%.

For `Cc1ccc(S(=O)(=O)N(CCCN(C)C)Cc2ccc3c(c2)OCO3)cc1`, which inhibition is on record?
The inhibition was 1.83%.

For `COc1ccccc1NC(=O)COC(=O)COc1ccccc1F`, which inhibition is on record?
The inhibition was -0.62%.

How did the inhibition turn out when `C=CCC1(C(=O)N(C)Cc2ccccc2)CCN(C(=O)OC(C)(C)C)CC1` was run?
The inhibition was -0.41%.

How did the inhibition turn out when `COC(=O)c1ccc(C2C(Oc3ccccc3C)C(=O)N2CCc2ccc(OC)c(OC)c2)cc1` (stereo not given) was run?
The inhibition was -0.68%.

How did the inhibition turn out when `O=C(CN1C(=O)c2cccc3cccc(c23)C1=O)N1CCCCC1` was run?
Its inhibition is 31.8% (active).

How did the inhibition turn out when `COc1cc2c(cc1OC)CC1(CCCCC1)N=C2` was run?
Its inhibition is 45% (active).

For `Cc1nnc(NC(=O)CSc2nccn2-c2cccc(C)c2C)s1`, which inhibition is on record?
Its inhibition is 1.13%.

With `O=C(NC1CC2CCCC(C1)N2C(=O)N1CCCCC1)C1CCCCC1` (stereo not given) as the molecule, how does the inhibition read?
The inhibition was 2.38%.

How did the inhibition turn out when `FC(F)(F)c1ccc(-c2cccc3c2C2CC3CCN2Cc2ccccc2)cc1` (stereo not given) was run?
Its inhibition is 4.42%.

For `FC(F)Oc1ccccc1NC(=S)Nc1cccc(Cl)c1Cl`, which inhibition is on record?
The inhibition was -0.26%.

With `COc1cccc2cc(S(=O)(=O)c3ccc(C)cc3)/c(=N/NS(=O)(=O)c3ccc(C)cc3)oc12` as the molecule, how does the inhibition read?
The inhibition was -1.11%.

For `Cc1ccc(OCC(=O)Nc2ccccc2Sc2ccc(Cl)cc2)c([N+](=O)[O-])n1`, which inhibition is on record?
The inhibition was -0.96%.

How did the inhibition turn out when `Nc1ncnc2c1ncn2[C@@H]1O[C@H](C(=O)N2CCCN(Cc3ccccc3F)CC2)[C@@H](O)[C@H]1O` was run?
Its inhibition is -2.6%.

Which inhibition does the source give for `O=C(O)c1ccc(-n2nc(-c3ccccc3)c3ccccc3c2=O)cc1` here?
Its inhibition is 2.23%.

How did the inhibition turn out when `Cc1ccc(C(=O)NC(=S)Nc2ccc3[nH]c(=O)[nH]c3c2)cc1C` was run?
Its inhibition is 2.47%.

`Cc1cc(NCc2ccco2)n2c(nc3ccccc32)c1C#N` was tested. Which inhibition did it give?
The inhibition was 162% (active).

For `CN(CCc1ccccn1)S(=O)(=O)c1ccc2c3c(cccc13)C(=O)N2`, which inhibition is on record?
Its inhibition is 50.8% (active).

How did the inhibition turn out when `Brc1ccc(C2=CC(c3ccco3)n3ncnc3N2)cc1` (stereo not given) was run?
The inhibition was 31.5% (active).

How did the inhibition turn out when `O=C(NCC(=O)N1CCN(c2ccccc2O)CC1)c1ccc2ccccc2c1` was run?
The inhibition was 1.15%.

With `CC1(C(=O)Nc2cccc3c2CCCC3)CCN1C(=O)CCc1ccc(Cl)cc1Cl` (stereo not given) as the molecule, how does the inhibition read?
The inhibition was 0%.

For `C1=C(N2CCOCC2)/C(=C/c2nc3ccccc3[nH]2)CC1`, which inhibition is on record?
The inhibition was 14.8%.

`N#C/C(=C/c1ccc(N2CCCCC2)o1)C(=O)NCCc1c[nH]c2ccccc12` was tested. Which inhibition did it give?
Its inhibition is -32.6%.

How did the inhibition turn out when `CCCCNC(=O)c1ccc(-n2c(=S)[nH]c3ccccc3c2=O)cc1` was run?
The inhibition was -2.52%.

How did the inhibition turn out when `CC(=O)Nc1ccc2nc(NC(=O)CS(=O)(=O)c3ccc(F)cc3)sc2c1` was run?
Its inhibition is 1.63%.

How did the inhibition turn out when `Cc1sc2ccccc2c1CNC[C@H]1O[C@@H](n2ccc(=O)[nH]c2=O)[C@H](O)[C@@H]1O` was run?
Its inhibition is 1.01%.

For `CN(C)c1ccc(/C=N/NC(=O)c2ccc(Cn3cc(Br)cn3)o2)cc1`, which inhibition is on record?
The inhibition was 0.83%.
